# Source: PubChem BioAssay (NCATS)
# Results filed as inconclusive are left out. Where a call stands in place of a potency, no number is given. Activity calls are given as the source filed them. Unless noted, the call rests on the fitted dose curve; in most records, active means well fitted curve in the direction sought with a large enough effect; inconclusive means small, poorly fitted or top-dose-only effect, or another doubt; inactive means no such curve, though single readings can be large; an effect the other way counts as inactive or inconclusive.
# Legend:
# [1] = biological target: Retinoic acid receptor RXR-alpha (Homo sapiens) (UniProt P19793); assay: qHTS assay for small molecule agonists of retinoid X receptor alpha signaling (AID 588544; calls by dose curve)
# [2] = qHTS assay for small molecule antagonists of retinoid X receptor alpha signaling (AID 588546; active means well fitted inhibition curve with a large enough effect in the signal ratio, with a control signal flat, not every such curve was filed as active; the % refers to the signal ratio;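 further: cells stimulated with 9-cis-retinoic acid as agonist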); conditions: HEK293T RXRa-UAS-bla, beta-lactamase ratio, antagonist mode; measured here: W530 green channel, cytotoxicity proxy
# Outline: (§1)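 Beta-lactamase reporter inhibition, read as CCF4 fluorescence ratio (ex 405, em 460/530 nm) after 2 h at RT. HEK293T UAS-bla cells, 2500/well, were stimulated with 9-cis-RA at 500 or 100 nM final alongside test compound for 18 h at 37 C.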
# [3] = biological target: Retinoic acid receptor RXR-alpha (Homo sapiens) (UniProt P19793); assay: as above; conditions: HEK293T RXRa-UAS-bla, beta-lactamase ratio, antagonist mode
# Outline: as §1
# [4] = biological target: Thyroid hormone receptor beta (Homo sapiens) (UniProt P10828); assay: qHTS assay for small molecule antagonists of thyroid hormone receptor beta signaling (AID 588547; active means well fitted inhibition curve with a large enough effect in the signal ratio, with a control signal flat, not every such curve was filed as active; the % refers to the signal ratio;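 further: cells stimulated with 0.4 nM T3 agonist during compound exposure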); conditions: TR-UAS-bla HEK293, beta-lactamase ratio, antagonist mode, 18 h
# Outline: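 TR-UAS-bla GripTite HEK293 cells in 2% charcoal/dextran FBS medium were preincubated 4 h at 37 C, given compound (0.59 nM to 92 uM) plus 0.4 nM T3 (final) for 18 h, then CCF4 for 2 h at RT; Hill fit gave IC50.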
# [5] = biological target: Voltage-gated inwardly rectifying potassium channel KCNH2 (Homo sapiens) (UniProt Q12809); assay: qHTS Assay for Small Molecule Inhibitors of the Human hERG Channel Activity (AID 588834);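 further: top concentration of the series differs between compounds; lower thallium flux fluorescence means stronger hERG block; nearly all actives have a fitted effect of over 50% in size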
# Outline: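 U2OS cells BacMam-transduced with hERG, 2000 cells/well, compound ~10 min at 37 °C before stimulation buffer. FluxOR thallium flux fluorescence read kinetically on FDSS; decrease indicates block; AC50 from Hill fits.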
# [6] = biological target: Luciferin 4-monooxygenase (Photinus pyralis) (UniProt P08659); assay: Biochemical firefly luciferase enzyme assay for NPC (AID 624030);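 further: purified P. pyralis luciferase at 10 nM with luciferin and ATP substrate; nearly all actives have a fitted effect of over 70% in size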
# Outline: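 Counter-screen for direct inhibition of the luciferase enzyme by approved-drug library compounds, run at 10 nM enzyme in 50 mM Tris acetate (final). Luminescence was read within 5 min of enzyme-buffer addition and normalized to PTC124 versus DMSO (0%).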
# [7] = qHTS assay for small molecule agonists of the antioxidant response element (ARE) signaling pathway (AID 651741; active means well fitted activation curve with a large enough effect in the signal ratio; the % refers to the signal ratio)
# Outline: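 ARE-bla HepG2 cells (beta-lactamase reporter under ARE control) were plated at 2,000 cells/well, preincubated 5 h at 37 C/5% CO2, then treated with DMSO-dissolved compounds for 16 h at 37 C; LiveBLAzer B/G FRET substrate added, fluorescence read after 2 h at room temperature.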
# [8] = qHTS assay for small molecule activators of the p53 signaling pathway (AID 651743; active means well fitted activation curve with a large enough effect in the signal ratio, not every such curve was filed as active; the % refers to the signal ratio); conditions: HCT-116 p53RE-bla, beta-lactamase FRET ratio, 16 h; activation: stronger effect = higher value
# Outline: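 p53RE-bla HCT-116 cells with a stably integrated beta-lactamase reporter under p53 response elements were plated, rested 5 hours at 37 C/5% CO2, then exposed to compounds in DMSO for 16 hours at 37 C. LiveBLAzer B/G FRET substrate was read after 2 hours at room temperature.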
# [9] = qHTS assay for small molecule disruptors of the mitochondrial membrane potential - 1 hr assay (AID 651754; calls by dose curve; further: nearly all actives have a fitted effect of over 35% in size)
# Outline: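 Steps: seed HepG2 cells and let attach overnight; pin-transfer compound or vehicle; incubate 1 hr at 37C; add Mito-MPS dye for 30 min; read two-channel fluorescence for monomer and aggregate forms.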
# [10] = qHTS assay for small molecule disruptors of the mitochondrial membrane potential - 5 hr assay (AID 651755; calls by dose curve; further: nearly all actives have a fitted effect of over 40% in size)
# Outline: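 HepG2 cells, attached overnight at 37C, were exposed to compound or DMSO for 5 hr at 37C, 5% CO2. Mito-MPS dye was then added for 30 min, and fluorescence read at 490/535 nm (monomers) and 540/590 nm (aggregates).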
# [11] = biological target: Tumor necrosis factor (Homo sapiens) (UniProt P01375); assay: qHTS assay to identify small molecules that stimulate Tumor Necrosis Factor-alpha (TNF-alpha) secretion (AID 651757; active means well fitted curve in the direction sought with a large enough effect in the signal ratio; the % refers to the signal ratio)
# Outline: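 Secreted TNF-alpha from compound-treated THP-1 cells (17 hrs, 37 C) was quantified with a homogeneous time-resolved fluorescence antibody assay.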
# [12] = biological target: Peroxisome proliferator-activated receptor alpha (Homo sapiens) (UniProt Q07869); assay: qHTS assay for small molecule agonists of the peroxisome proliferator-activated receptor alpha (PPARalpha) signaling pathway (AID 651778); conditions: PathHunter PPARalpha complementation, chemiluminescence, 6 h; stronger effect = higher value
# Outline: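 Cells plated at 2,000/well and held overnight at 37 C, 5% CO2, then compound added by pin tool for 6 hr; after PathHunter detection reagent and 60 min at room temperature, chemiluminescence from enzyme complementation was read.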
# [13] = biological target: Nuclear receptor ROR-gamma (Homo sapiens) (UniProt P51449); assay: qHTS assay for small molecule antagonists of the retinoid-related orphan receptor gamma (ROR-gamma) signaling pathway (AID 651802);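 further: CHO cells with doxycycline-induced ROR-gamma expression; nearly all actives have a fitted effect of over 60% in size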
# Outline: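 Antagonism is scored as a fall in luminescence from a RORE-luciferase reporter in CHO cells expressing ROR under a TET-inducible promoter, measured 16hr after doxycycline induction in the presence of compound.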
# [14] = qHTS assay for small molecule agonists of the antioxidant response element (ARE) signaling pathway measured by Nrf2-dependant transcriptional activity (AID 720636; active means well fitted curve in the direction sought with a large enough effect in the repeat runs; an effect the other way counts as inactive or inconclusive)
# Outline: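 ARE-luc HepG2 cells carrying an Nrf2-responsive luciferase reporter were plated in medium with 1% dialyzed FBS, left 6 hr at 37 C to attach, then exposed to compound for 16 hr. Luciferase luminescence was read after ONE-Glo addition.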
# [15] = qHTS assay for small molecule antagonists of the retinoid-related orphan receptor gamma (ROR-gamma) signaling pathway - cell viability counter screen (AID 720652; active means well fitted curve in the direction sought with a large enough effect in the repeat runs; an effect the other way counts as inactive or inconclusive;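 further: CHO reporter cells with doxycycline-induced ROR-gamma expression; compound exposure lasted 16 hr before ATP read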)
# Outline: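 Cytotoxicity is quantified via intracellular ATP (CellTiter-Glo luminescence) in doxycycline-induced CHO ROR response element-luciferase reporter cells treated with compound for 16 hr at 37 C, 5% CO2.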
# [16] = qHTS assay for small molecule agonists of the antioxidant response element (ARE) signaling pathway measured by Nrf2-dependant transcriptional activity - cell viability counter screen (AID 720653; active means well fitted curve in the direction sought with a large enough effect in the repeat runs; an effect the other way counts as inactive or inconclusive); conditions: ARE-bla HepG2 viability, CellTiter-Glo ATP luminescence, 16 h; max response: stronger effect = lower value
# Outline: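 ARE-bla HepG2 cells (2,000/well) rested 5 hrs at 37C/5% CO2, then exposed to compounds in DMSO for 16 hrs. Viability was read in the same wells as intracellular ATP by luminescence, 30 min at room temperature after reagent addition.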
# [17] = qHTS assay for cell viability of HEK293 cells (AID 743288); conditions: ATP luminescence (CellTiter-Glo), 18 h; max response: stronger effect = lower value; further: nearly all actives have a fitted effect of over 50% in size
# Outline: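 Parental HEK293 cells, 2,000 per well, preincubated at least 5 h at 37 C, then exposed to compounds in DMSO for 18 h at 37 C. Viability by CellTiter-Glo ATP luminescence after 30 min at room temperature.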
# [18] = qHTS assay for cell viability of the p53RE-bla HCT-116 cell line (AID 743292); further: nearly all actives have a fitted effect of over 55% in size
# Outline: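 CellSensor p53RE-bla HCT-116 cells, 4,000/well, preincubated 5 h at 37 C, then exposed to compounds in DMSO for 16 h at 37 C. Viability read as CellTiter-Glo luminescence (intracellular ATP) after 30 min at room temperature.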
# [19] = P-glycoprotein substrates identified in KB-8-5-11 adenocarcinoma cell line, qHTS therapeutic library screen (AID 1346987); further: nearly all actives have a fitted effect of over 65% in size
# Outline: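 P-gp-mediated resistance screen: KB-8-5-11 cells treated 72 h with compounds in dose-response. CellTiter-Glo viability.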
# astro = assay: Drug repurposing screens with cells derived from glioblastoma tumor samples (AID 1345199); conditions: viability, ATP luminescence, 48 h; series mostly up to 45.9 µM; further: nearly all actives have a fitted effect of over 40% in size
# Outline: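 Four patient lines of CD133+ GBM neurospheres were screened at several concentrations; hits were retested in those lines plus three slower-growing GBM lines, using 48-hour treatment and ATP-based viability.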
# [20] = biological target: Nuclear receptor subfamily 1 group I member 2 (Rattus norvegicus) (UniProt Q9R1A7); assay: qHTS assay for small molecule activators of the rat pregnane X receptor (rPXR) signaling pathway (AID 651751; call rule not given here); conditions: rPXR reporter cells, luciferase (One-Glo), 24 h
# [21] = qHTS assay for small molecule activators of the human pregnane X receptor (PXR) signaling pathway (AID 720659; call rule not given here)
# Sequence of Luciferin 4-monooxygenase (Photinus pyralis) (P08659 whole entry, looked up): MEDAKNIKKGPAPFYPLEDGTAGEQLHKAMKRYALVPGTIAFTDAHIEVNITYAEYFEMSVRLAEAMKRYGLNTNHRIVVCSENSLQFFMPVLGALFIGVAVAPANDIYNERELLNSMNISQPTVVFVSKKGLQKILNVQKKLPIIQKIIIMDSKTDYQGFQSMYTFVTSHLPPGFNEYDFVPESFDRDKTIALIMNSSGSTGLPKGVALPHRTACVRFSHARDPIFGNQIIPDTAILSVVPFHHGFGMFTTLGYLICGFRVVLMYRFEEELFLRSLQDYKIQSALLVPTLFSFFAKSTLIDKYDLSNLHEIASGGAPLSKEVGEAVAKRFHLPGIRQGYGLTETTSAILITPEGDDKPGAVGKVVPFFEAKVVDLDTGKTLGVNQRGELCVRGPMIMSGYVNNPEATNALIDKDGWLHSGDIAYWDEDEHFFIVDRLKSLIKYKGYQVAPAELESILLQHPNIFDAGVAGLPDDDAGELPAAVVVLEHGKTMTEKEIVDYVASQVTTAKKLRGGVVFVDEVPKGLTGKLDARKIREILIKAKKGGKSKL
# Sequence of Retinoic acid receptor RXR-alpha (Homo sapiens) (P19793 whole entry, looked up): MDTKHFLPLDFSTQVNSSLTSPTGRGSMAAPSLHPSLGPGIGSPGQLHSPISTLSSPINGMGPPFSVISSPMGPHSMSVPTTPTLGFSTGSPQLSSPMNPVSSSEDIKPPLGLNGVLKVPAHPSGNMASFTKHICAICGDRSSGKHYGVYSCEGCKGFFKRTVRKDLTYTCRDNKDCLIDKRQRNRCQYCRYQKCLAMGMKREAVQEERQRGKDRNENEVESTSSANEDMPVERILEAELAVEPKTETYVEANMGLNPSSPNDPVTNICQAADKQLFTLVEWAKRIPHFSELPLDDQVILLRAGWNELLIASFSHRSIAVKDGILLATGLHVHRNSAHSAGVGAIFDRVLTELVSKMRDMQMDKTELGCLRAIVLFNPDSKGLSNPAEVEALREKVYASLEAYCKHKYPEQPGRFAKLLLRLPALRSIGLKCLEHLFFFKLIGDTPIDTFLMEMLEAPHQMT
# Sequence of Voltage-gated inwardly rectifying potassium channel KCNH2 (Homo sapiens) (Q12809 whole entry, looked up): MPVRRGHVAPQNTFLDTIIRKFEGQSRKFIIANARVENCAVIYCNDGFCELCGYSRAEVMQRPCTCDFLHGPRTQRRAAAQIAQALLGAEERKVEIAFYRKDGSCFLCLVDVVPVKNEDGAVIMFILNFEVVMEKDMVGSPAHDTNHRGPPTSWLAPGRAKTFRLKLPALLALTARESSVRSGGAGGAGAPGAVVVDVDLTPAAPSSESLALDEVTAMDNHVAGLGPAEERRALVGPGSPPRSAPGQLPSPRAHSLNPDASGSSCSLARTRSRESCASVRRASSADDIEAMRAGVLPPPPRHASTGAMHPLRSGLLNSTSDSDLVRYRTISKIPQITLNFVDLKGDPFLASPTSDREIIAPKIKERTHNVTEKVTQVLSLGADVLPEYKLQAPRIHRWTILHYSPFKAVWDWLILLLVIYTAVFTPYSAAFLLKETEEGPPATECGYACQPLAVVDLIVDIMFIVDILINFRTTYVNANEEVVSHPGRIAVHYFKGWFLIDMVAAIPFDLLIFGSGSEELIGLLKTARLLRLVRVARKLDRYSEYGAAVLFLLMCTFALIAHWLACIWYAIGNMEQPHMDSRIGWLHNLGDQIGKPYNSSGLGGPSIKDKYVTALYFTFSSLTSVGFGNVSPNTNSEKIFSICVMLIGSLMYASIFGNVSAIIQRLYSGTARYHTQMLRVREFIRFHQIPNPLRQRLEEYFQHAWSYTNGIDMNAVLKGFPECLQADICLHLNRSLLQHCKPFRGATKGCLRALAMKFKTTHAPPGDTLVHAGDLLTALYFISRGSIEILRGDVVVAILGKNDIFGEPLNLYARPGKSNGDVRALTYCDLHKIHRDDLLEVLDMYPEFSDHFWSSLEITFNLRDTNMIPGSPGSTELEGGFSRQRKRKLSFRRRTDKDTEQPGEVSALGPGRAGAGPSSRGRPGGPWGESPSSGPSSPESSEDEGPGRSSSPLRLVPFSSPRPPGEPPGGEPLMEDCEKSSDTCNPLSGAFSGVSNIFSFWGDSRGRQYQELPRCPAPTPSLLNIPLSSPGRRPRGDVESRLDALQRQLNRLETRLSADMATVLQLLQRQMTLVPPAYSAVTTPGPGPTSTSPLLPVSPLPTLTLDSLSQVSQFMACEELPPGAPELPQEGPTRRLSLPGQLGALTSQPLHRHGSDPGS
# Sequence of Peroxisome proliferator-activated receptor alpha (Homo sapiens) (Q07869 whole entry, looked up): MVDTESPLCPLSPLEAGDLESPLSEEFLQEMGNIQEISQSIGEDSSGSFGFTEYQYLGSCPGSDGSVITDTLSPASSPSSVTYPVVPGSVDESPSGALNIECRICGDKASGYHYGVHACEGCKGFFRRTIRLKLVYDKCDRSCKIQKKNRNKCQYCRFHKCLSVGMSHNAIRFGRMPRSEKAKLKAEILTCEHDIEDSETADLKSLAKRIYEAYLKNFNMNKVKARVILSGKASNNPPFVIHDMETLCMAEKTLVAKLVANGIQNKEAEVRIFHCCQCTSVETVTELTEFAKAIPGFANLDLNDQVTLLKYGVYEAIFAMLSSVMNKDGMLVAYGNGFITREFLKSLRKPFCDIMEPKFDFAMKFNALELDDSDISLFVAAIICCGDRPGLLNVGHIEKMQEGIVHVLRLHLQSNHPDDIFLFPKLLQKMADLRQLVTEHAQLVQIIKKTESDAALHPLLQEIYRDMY
# Sequence of Tumor necrosis factor (Homo sapiens) (P01375 whole entry, looked up): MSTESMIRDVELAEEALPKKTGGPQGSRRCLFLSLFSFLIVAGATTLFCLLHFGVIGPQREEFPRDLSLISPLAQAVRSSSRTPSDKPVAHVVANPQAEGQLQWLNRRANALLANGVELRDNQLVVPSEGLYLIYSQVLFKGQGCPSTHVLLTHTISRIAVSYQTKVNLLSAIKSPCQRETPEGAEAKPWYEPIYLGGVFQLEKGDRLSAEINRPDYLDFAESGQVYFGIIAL
# Sequence of Nuclear receptor ROR-gamma (Homo sapiens) (P51449 whole entry, looked up): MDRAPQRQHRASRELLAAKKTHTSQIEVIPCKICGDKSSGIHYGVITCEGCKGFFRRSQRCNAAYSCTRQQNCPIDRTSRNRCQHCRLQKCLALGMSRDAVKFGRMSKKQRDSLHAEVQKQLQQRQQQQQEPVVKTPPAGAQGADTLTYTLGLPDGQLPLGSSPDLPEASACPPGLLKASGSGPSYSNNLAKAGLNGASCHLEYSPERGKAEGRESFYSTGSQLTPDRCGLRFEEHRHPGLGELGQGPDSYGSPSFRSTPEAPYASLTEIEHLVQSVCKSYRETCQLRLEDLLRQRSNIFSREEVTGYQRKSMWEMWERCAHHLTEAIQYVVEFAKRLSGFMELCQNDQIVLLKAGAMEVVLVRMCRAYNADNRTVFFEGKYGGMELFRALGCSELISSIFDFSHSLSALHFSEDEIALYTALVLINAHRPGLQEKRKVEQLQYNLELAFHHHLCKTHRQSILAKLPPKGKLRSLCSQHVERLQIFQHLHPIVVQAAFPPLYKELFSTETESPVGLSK
# Sequence of Nuclear receptor subfamily 1 group I member 2 (Rattus norvegicus) (Q9R1A7 whole entry, looked up): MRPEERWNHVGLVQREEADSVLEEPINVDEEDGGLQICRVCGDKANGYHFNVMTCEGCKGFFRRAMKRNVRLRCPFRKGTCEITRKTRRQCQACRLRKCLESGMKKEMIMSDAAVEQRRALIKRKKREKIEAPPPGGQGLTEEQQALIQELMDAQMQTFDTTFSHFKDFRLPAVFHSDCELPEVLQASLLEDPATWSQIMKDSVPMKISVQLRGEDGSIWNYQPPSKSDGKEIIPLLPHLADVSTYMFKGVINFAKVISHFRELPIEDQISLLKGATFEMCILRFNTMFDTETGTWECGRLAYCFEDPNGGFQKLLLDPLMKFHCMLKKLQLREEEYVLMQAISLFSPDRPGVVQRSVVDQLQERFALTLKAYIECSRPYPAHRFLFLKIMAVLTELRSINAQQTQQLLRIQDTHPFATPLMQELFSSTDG
# Sequence of Thyroid hormone receptor beta (Homo sapiens) (P10828 whole entry, looked up): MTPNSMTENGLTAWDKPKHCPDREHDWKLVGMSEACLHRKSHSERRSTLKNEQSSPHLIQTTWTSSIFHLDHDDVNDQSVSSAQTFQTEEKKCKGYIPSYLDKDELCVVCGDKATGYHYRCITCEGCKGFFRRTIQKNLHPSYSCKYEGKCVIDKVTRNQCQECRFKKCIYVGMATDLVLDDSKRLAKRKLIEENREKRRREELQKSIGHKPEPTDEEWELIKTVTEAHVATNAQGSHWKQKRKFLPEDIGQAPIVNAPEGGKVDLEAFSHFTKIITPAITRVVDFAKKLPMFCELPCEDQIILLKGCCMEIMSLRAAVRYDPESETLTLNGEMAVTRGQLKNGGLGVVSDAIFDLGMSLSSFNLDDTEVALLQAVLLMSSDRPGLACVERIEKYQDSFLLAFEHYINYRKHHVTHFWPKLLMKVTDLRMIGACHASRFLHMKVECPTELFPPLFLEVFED
smiles,measurement,setting,value
O=Cc1ccccc1,outcome,[1],inactive
same,max response,[2],-3.83%
same,max response,[3],10.9% (inactive)
same,activity change % (negative = inhibition),[4],12% (inactive)
same,Potency,[5],inactive
same,Potency,[6],inactive
same,Potency,[7],inactive
same,activation,[8],-1.08% (inactive)
same,Potency,[9],inactive
same,Potency,[10],inactive
same,outcome,[11],inactive
same,max response,[12],-3.46% (inactive)
same,Potency,[13],inactive
same,Potency,[14],inactive
same,outcome,[15],inactive
same,max response,[16],-5.51% (inactive)
same,max response,[17],-12% (inactive)
same,outcome,[18],inactive
same,Potency,[19],inactive
same,Potency,astro,inactive
same,max response,[20],2.23% (inactive)
same,outcome,[21],inactive
